Results filed as inconclusive are left out. Calls of active or inactive are those of the source. Unless noted, the call rests on the fitted dose curve; in most records, active means well fitted curve in the direction sought with a large enough effect; inconclusive means small, poorly fitted or top-dose-only effect, or another doubt; inactive means no such curve, though single readings can be large; an effect the other way counts as inactive or inconclusive.
Experiments:
[1] = target: Thyrotropin-releasing hormone receptor (Homo sapiens) (UniProt P34981); assay: qHTS for Small Molecule Agonists and Allosteric Enhancers of Human TRH Receptor: Validation Screen for Agonists (AID 493127;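 active means calcium activation more than 3 SD above the typical response in the agonist read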;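 further: intracellular calcium rise by fluo-8 fluorescence before TRH EC20 addition; 0% is about no effect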); settings: TRH receptor agonist cell assay; at 2 µM; hits give high values
How it was run: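 Compound-evoked intracellular calcium release in fluo-8-loaded TRHR cells, read kinetically on FDSS (Ex 480/Em 530, 1 s/cycle) after 23 nL pintool transfer. Agonist phase preceded 10 nM TRH EC20 addition.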

[2] = target: Galactokinase (Homo sapiens) (UniProt P51570); assay: qHTS Validation Assay for Inhibitors of Human Galactokinase (GALK) (AID 493189); settings: purified human GALK enzyme activity, qHTS 7-point titration; series mostly up to 57.5 µM; further: 0% is about no effect
How it was run: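 Compounds were pin-transferred into ATP buffer, then GALK-galactose mix was added (final 5 nM enzyme, 100 uM galactose, 35 uM ATP). After 1 h at room temperature, remaining ATP was measured luminescently.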

[3] = Validation screen for small molecules that induce DNA re-replication in SW480 colon adenocarcinoma cells (AID 504364); settings: DNA re-replication phenotype (high-content imaging); series mostly up to 46.1 µM; further: 0% is about no effect
How it was run: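 Image-based DNA content read-out: Hoechst stain 40 min, total nuclear fluorescence intensity (ex 405 nm, em 500-530 nm) after 48 h compound exposure of 250 SW480 cells/well at 37 C, 5% CO2, versus DMSO vehicle.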

[4] = target: Voltage-gated inwardly rectifying potassium channel KCNH2 (Homo sapiens) (UniProt Q12809); assay: qHTS Assay for Small Molecule Inhibitors of the Human hERG Channel Activity (AID 588834); settings: U2OS BacMam hERG, FluxOR thallium flux fluorescence; series mostly up to 46.1 µM;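 further: U2OS cells transduced with hERG by BacMam; top concentration of the series differs between compounds; on the % scale 0 is the no-effect control and ±100 the full control effect; lower thallium flux fluorescence means stronger hERG block; nearly all actives have a fitted effect of over 50% in size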
How it was run: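 Cells were infected with hERG-BacMam virus for 4 hrs at room temperature, grown overnight, then seeded at 2000/well. After dye loading and roughly 10 min compound treatment, thallium influx was triggered and fluorescence recorded.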

Chain of Voltage-gated inwardly rectifying potassium channel KCNH2 (Homo sapiens) (Q12809 whole entry, looked up): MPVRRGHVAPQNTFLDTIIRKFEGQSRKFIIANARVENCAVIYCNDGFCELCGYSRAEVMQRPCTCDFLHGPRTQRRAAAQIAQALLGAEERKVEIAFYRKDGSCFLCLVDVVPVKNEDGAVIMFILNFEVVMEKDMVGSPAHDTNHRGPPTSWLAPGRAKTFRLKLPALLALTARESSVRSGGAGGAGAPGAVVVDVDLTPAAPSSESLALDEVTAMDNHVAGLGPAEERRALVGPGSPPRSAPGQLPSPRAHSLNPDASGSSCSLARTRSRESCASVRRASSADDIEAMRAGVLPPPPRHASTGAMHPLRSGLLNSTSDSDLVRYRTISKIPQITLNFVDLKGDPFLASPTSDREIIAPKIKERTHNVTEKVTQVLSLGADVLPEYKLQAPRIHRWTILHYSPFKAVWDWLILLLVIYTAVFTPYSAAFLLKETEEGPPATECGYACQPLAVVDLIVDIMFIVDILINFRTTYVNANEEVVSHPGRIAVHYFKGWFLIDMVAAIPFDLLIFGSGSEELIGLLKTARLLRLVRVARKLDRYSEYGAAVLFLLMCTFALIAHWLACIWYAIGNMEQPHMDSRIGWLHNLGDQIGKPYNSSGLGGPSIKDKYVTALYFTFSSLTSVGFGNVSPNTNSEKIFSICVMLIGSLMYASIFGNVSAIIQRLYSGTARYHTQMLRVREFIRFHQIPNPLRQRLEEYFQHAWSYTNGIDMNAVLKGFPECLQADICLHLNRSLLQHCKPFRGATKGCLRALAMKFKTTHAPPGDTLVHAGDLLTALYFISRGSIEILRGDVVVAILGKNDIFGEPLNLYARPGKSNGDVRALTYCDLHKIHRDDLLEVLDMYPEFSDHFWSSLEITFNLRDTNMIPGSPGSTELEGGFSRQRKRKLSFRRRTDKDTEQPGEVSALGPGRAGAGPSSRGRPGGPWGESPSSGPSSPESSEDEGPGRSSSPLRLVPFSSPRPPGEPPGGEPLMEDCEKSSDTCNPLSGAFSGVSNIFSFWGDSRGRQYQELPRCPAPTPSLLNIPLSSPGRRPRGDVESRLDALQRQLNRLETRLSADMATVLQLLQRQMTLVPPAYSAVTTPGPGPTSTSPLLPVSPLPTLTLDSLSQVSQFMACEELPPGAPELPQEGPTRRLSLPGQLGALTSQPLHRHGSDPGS
Chain of Galactokinase (Homo sapiens) (P51570 whole entry, looked up): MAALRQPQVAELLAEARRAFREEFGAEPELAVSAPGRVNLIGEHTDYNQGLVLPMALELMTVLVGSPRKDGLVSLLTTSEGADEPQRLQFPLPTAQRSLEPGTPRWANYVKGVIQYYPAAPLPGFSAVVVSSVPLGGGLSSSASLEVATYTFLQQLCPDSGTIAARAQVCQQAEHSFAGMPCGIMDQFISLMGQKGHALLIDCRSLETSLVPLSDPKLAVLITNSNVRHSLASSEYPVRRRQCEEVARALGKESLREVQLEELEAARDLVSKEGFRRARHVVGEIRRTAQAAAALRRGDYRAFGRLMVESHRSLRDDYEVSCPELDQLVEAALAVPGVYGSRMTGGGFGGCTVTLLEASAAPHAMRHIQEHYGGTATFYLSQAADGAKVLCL
Chain of Thyrotropin-releasing hormone receptor (Homo sapiens) (P34981 whole entry, looked up): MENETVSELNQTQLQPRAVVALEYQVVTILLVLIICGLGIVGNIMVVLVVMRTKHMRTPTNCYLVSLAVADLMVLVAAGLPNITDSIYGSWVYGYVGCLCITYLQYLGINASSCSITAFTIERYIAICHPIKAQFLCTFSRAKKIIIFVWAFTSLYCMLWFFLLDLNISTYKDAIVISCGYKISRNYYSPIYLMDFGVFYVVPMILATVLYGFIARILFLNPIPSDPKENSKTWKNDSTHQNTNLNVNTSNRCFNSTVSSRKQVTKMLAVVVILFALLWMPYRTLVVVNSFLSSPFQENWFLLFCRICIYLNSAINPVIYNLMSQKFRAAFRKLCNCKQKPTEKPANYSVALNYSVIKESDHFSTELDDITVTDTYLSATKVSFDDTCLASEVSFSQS

C[N+](C)(C)CCC(=O)c1cccc2ccccc12
inactive: activation [1] 3.69% | outcome [2] | outcome [3] | Potency [4]
